Among all 52,000 sequences or so, about 210 (0.4%) were called active. Only a selection was taken, and actives are over-represented in it overall. Values without a mark were called inactive.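 Rule for the calls: active = gene whose silencing raises cell survival under the drug, median off-target-corrected z-score across its silencing RNAs 2 or more; inactive = the rest.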

A short description of this assay: Resistance to Poly (ADP-Ribose) Polymerase inhibitor: Gene Identification via Genome-wide siRNA Screen. As to conditions: mouse BRCA2 R2336H ES cells, olaparib, CellTiter-Glo viability; active compounds read high. The method, boiled down:
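Genome-wide siRNA screen (3 siRNAs/gene, 20 nM) in mouse ES cells carrying hypomorphic BRCA2 R2336H; olaparib 500 nM added 48 h post-transfection, CellTiter-Glo viability 72 h later. Normalized to plate-median negative control; MAD z-scores, gene median, seed-adjusted.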
Background: In ATP-based viability assays light output follows the ATP content of the culture.
For the sequence GGUGUCUGUCAUGACCAUGTT against Tie1, the z-score was 2.02.

Consider CCACUUUCGCUUUACCAAUTT against C330011M18Rik, for which the z-score is 0.267.

Regarding CCAGUUACGUUAAAAGCUUTT against D1Bwg0491e, the z-score is 0.00475.

In the case of GGAGAAAAGGAUGUUGUUATT against 2310005P05Rik, the z-score is 2.57.

Turning to UUCUGUGCAUCCUGUCCUATT against Kcnk15, the z-score is -0.484 (active).

For the sequence GGUUUGAGCUCUUUAUUUUTT against Cyp2j13, the z-score was 0.00818.

Take “GCCCAAUAUACUCUAAGGGTT against Cdh20”: the z-score was 0.338.

Turning to GCUGAACUAUAACUUGAAATT against Stat1, the z-score is 0.735.

As for GCGAACUCCUCUUUAGGCATT against Chrng, the z-score is -0.258 (active).

As for GGAAGUUCAACACCUCCAGTT against BC023296, the z-score is -0.673.

As to GCAUCAAAAUCGGUUUCUGTT against 4930526D03Rik, the z-score is -0.28.

For the sequence GGUCAUGGAAGAAGCAAAGTT against 5730555F13Rik, the z-score was 2.7.

For the sequence GCUUUUGAUCCACAGAUUUTT against Prss33, the z-score is 2.34 (active).

In the case of “GGAAGUGUUUGAUGUCUUATT against Stk4”, the z-score is -1.1.

For the sequence GGUGAUAGUCCACGAGGUUTT against Mbc2, the z-score is -1.31.

As for GGGCUGAUGUGGGCUAAAUTT against 1110001E17Rik, the z-score was 4.07 (active).

In the case of GGUUUCCAUGGUAACGUGGTT against Tns, the z-score was 1.17.

For GGACAAGUUUCAGUGACCCTT against Zdhhc9, the z-score was -0.268.

In the case of GGAGGAAGAAACAGAACCATT against A930021G21Rik, the z-score is -2.36.

Regarding CCAAACUUACAAAUAUGCGTT against Sgpp1, the z-score was 3.3 (active).

GGCUAGCUAACUAUCUCUGTT against 9230105I15Rik: the z-score was 0.89.

Take GGAACUGAUGAAUAUUUCATT against Chrnb1: the z-score was 0.177 (active).

Turning to GGAAACCAGACUUUCCCUATT against V1ra5, the z-score is -0.806.

“GGAAGGAAGAGAAAAACAATT against D11Ertd730e”: the z-score is -1.34.

With GGAGGUCCAGCUGUUCAUGTT against Kcnn4, the z-score was 2.89.

Consider CCAUUUAACCGUAAGACGUTT against Krtap8-2, for which the z-score was 0.535.

With AACAGCAUCUUUGUGGUCCTT against Ins1, the z-score is -0.451.

As to GCCGAAUCCGAACAAAACCTT against Tat, the z-score is 1.35 (active).

As to CCUUCUGGCCCAGACGAUUTT against Pxmp2, the z-score is -0.173.

Consider “GGAAUGUGUUAUGGUGAUUTT against Mgl2”, for which the z-score is -0.346.

On to GGACUACCUCACACUCUUCTT against Oprs1, for which the z-score is -0.235.

In the case of CCAGUCCUACUUAGCAAAGTT against BC046404, the z-score is 1.34.

Regarding CGGCCUGUUAUAAACCUGCTT against 4933409K07Rik, the z-score was -0.131.

Turning to GGCAGAAGCAAUGAACUAUTT against Npm1, the z-score is 3.59 (active).

As to GGUAUUCUCUAAGAAGGAGTT against Ccbl1, the z-score was -0.635.

For the sequence “GGAGUACAGUGAUGACAAGTT against Ing5”, the z-score was 0.235.

As for GGAUCACAGCGAUUAUUGATT against D630028G08Rik, the z-score was -0.512.

In the case of “CGAUGAUUCCAAGUUUGGCTT against Pinx1”, the z-score is -0.772.

Take “GGAGGUCGCUUCCUAUUACTT against Tat”: the z-score is 1.26 (active).

For the sequence “GCGCAAGUACCUCAAGAGUTT against Grem2”, the z-score was 0.717.

Take “GGGAUGUAUUAGUGAAAGGTT against Dm15”: the z-score was -0.213.

On to CCGAAUGGAAUACCAAAUUTT against Cst8, for which the z-score is -0.186.

As for “GCAAGUUAUCCAGCACUCATT against Ylpm1”, the z-score is -1.57.

Turning to “GGUGGAGUUUGUGCAGAAGTT against 2310026J01Rik”, the z-score is 0.572.

Turning to CCUUGAUGACGAAAACAUATT against Plekha2, the z-score is 0.756.

With CCUGCACAGGAUAAUUAUGTT against Zfp426, the z-score was 1.21.

With CGUGCUUAAGAGUCCACUATT against H3f3a, the z-score was -1.43.

Turning to GGAACAUGAAGCCUUUUACTT against Asb16, the z-score was 3.12 (active).

As to GCGAUUUUACGGAUCCGGUTT against Olfr1420, the z-score was -0.612.

GGACCUGUUUGAAGAAAAGTT against Gnai2: the z-score is -0.66.

With CCUUGUAUCCUUAAUCCUCTT against Ppt1, the z-score was 0.555.

Consider GGUUUUCUUAAAAUAGGAGTT against Tat, for which the z-score was 3.69 (active).

Regarding GGAGCUUCUAGAGAAGAUCTT against Leng5, the z-score is -2.29.

In the case of GGCCUCCAGAAACAACUCGTT against Ndst2, the z-score was 1.44.

With “CCGUGGGACCAGAGUUAAATT against Gm253”, the z-score was 1.99.

As to CCGUAAUUGAUUCUUUACUTT against Kif3a, the z-score was 2.25 (active).

Regarding CCAAAACAACCACAAGUAGTT against A930006D11, the z-score was -2.39.

Consider GGAGGAGAGGUACAAACGGTT against Cxxc1, for which the z-score was -1.2.

Take GGAAUCCAUGCAGAAAUAATT against Pcdhga6: the z-score was 1.54.

Turning to GCUUGACCCUACACUACAGTT against Olfr1121, the z-score was 1.25.

As to GGCUGUUUGUGGUAUAGGUTT against Lrrc3, the z-score was 1.52.

As for GGCUUGGAAGGAUUAGAAGTT against 4930418G15Rik, the z-score was -0.344.

Take GGCCUUCUCUGACUUUCUGTT against D430030K24Rik: the z-score is 3.28 (active).

In the case of GGGUGUAUUCUGCUUUGUATT against 2600013N14Rik, the z-score is -1.3.

As for GGAAGCUGGUUCCUGUUUUTT against Bid3, the z-score is 2.66 (active).

On to CGAUGAGAUGCGUAUUGAGTT against Card11, for which the z-score is -0.977.

Regarding CCUAUAUGCGCUAUUUGAATT against 4732465J09Rik, the z-score is 0.557.

As to GCUAAUUUGACAAAGACGGTT against Bfsp2, the z-score was 1.26.

In the case of GGAGUUCAUUCUGAAUCAGTT against Etohi2, the z-score is -0.817.

For the sequence GGAGUUGAUCAAGACAGAGTT against S100a5, the z-score was -0.443.

Regarding “CACGGGCAUCCUUGACUCCTT against Mbp”, the z-score is 0.994.

On to GCCAGUGAGGCUACUUUCATT against Myo18a, for which the z-score is -0.423.

GGAAGUUUCUGAAUGCUGUTT against Klrd1: the z-score is 2.01 (active).

Regarding GGUGAUAUUAUACAUUCACTT against Rnd1, the z-score is 0.43.

For GGUAUCUUCAAGUACAUGATT against BC011426, the z-score was 0.138.

In the case of GGUCCUUCCAUAGUGACGCTT against Igfbp7, the z-score is 0.24.

Turning to GCACAGUGGAUGCAAUCAGTT against Btbd1, the z-score was 0.346.

Turning to GCCUUACUCUCUCAGUCCUTT against D930018N13, the z-score was -1.82.

With GGCAUCCGUGUGUCUCUAGTT against 5730457F11Rik, the z-score is -2.13 (active).

Turning to GCCUCACAACUCUUACACCTT against Ptprc, the z-score is 0.888.

Consider “CGGACUAAGUUUCAAAUCGTT against Pcdha2”, for which the z-score was -0.594.

As to GGUGGUCUAAGUCCUGACATT against Hmx1, the z-score is -0.564.

CCUGGCUAAUGACUAGCUCTT against D730046L02Rik: the z-score is -0.501.

For GGCCAGCAGACUAUUUAUUTT against 1110021N07Rik, the z-score is -1.57.

Regarding GCCUGGAUUCAGAAGCUACTT against Ugt1a1, the z-score is 0.72.

On to CCAAUCUCUACCGUCUCCUTT against Camp, for which the z-score is -0.0705.

With “GGAAAUAAGACUCAGGUCATT against Gtf2a1”, the z-score was -1.44.

For GGAGAGCUGGAACAAUAGCTT against Bcl2l2, the z-score was 2.66 (active).

For GCUAAAAGGUAAGUACUUCTT against AB041803, the z-score is 0.00857.

Consider “GGUCAUGGUCUGAGAUUCUTT against Txnl4”, for which the z-score is 0.353.

On to “GGAUGUCCCACUGCUUUACTT against 5730466C23Rik”, for which the z-score was -0.562.

“GCAAUGGUUGGUUCAAUAATT against 5730427C23Rik”: the z-score was -1.47.

Consider GGAUGUUCAUCUAUUUCUUTT against Mja1l, for which the z-score is -0.191.

As for GGAGAUGAACAAGGACCUATT against Apoa1, the z-score is 1.02 (active).

Consider “GCACUAGUUCUCAAUUUAATT against Antxr1”, for which the z-score was 0.317.

Take GGAAGAUGUCCAAACCCGCTT against Tm4sf7: the z-score is 0.167.

With CGAAGUUCAUUCCUGUCUATT against Myf6, the z-score is -0.688.

As for GCUUGUGAUCGACUCUGCATT against Centb5, the z-score is 0.0161.

Take “GGCACAAAGGCAGUUAUUCTT against 1110049G11Rik”: the z-score was 0.847.

In the case of GCAGAAUGGUAAAUCCGAUTT against Mc5r, the z-score is 1.96.

With GGGACCCUUCUACAAAAACTT against Pias3, the z-score is 2.3 (active).

As for CCUGCCUUUUCCUAAUGAATT against Ovca2, the z-score was 0.573.

Regarding “GGCACACGGUUUUCAUUAATT against Pcdhb5”, the z-score is -0.354.

GCCCUCAGGUGGUUCUUAATT against C030036P15Rik: the z-score is -1.76.

Take GGAAAUAUGAUCCAUCCUGTT against Zfp282: the z-score was 1.65.
